The values that follow come from PubChem BioAssay AID504500 (NMMLSC, 2011).

Results with a measured potency or affinity are listed apart. Calls of active or inactive are those of the source.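 How the source made its calls: active means compounds whose curve fit is tight, with span above 25% and half-effect concentration below 10 µM; inactive means the rest.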

Sequence of Beta-adrenergic receptor kinase 1 (Homo sapiens) (P25098 whole entry, looked up): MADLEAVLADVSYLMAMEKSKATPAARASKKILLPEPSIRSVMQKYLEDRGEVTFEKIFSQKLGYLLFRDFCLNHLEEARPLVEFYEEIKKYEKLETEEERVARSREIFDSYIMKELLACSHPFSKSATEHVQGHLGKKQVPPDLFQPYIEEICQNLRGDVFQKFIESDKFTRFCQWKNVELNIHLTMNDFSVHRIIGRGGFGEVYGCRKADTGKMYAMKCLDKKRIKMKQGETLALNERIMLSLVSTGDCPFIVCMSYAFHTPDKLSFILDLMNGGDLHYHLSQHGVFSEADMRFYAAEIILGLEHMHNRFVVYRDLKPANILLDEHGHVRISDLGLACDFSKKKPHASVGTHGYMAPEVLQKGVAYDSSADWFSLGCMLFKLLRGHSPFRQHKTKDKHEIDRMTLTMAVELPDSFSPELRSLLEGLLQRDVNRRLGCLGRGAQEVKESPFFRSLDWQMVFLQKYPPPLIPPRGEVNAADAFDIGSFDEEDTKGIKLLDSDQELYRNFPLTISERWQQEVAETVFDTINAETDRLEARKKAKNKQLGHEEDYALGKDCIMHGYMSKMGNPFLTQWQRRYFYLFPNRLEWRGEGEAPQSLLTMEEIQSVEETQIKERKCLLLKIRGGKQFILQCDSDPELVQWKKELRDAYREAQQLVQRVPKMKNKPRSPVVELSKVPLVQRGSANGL

This experiment addresses Beta-adrenergic receptor kinase 1 (Homo sapiens) (UniProt P25098). As to the kind of experiment: aptamer displacement from bead-bound GRK2 – biochemical, cherry pick 1, bead flow cytometry, dose response (AID 504500). Particulars: bead-bound biotinylated GRK2, FAM-aptamer displacement; series mostly up to 33 µM. (In general: A flow cytometer gives signals particle by particle.)
Consider `Cn1ncnc2c(=O)n(C)c(=O)nc1-2`, for which the result was inactive.
As to `O=C1NC(=O)N(c2ccc3c(c2)OCO3)C(=O)/C1=C\c1ccc(-c2ccccc2C(=O)O)o1`, the call was inactive.
Consider `Cc1nc2c(=O)n(C)c(=O)nc-2n(C)n1`, for which the molecule was called inactive.
As to `CC[n+]1c(/C=C/N(C)c2ccccc2)sc2ccc(Cl)cc21`, the molecule was classed as inactive.
